The whole screen tested about 5,500 compounds, of which about 2,000 (36%) were called active. Inconclusive results (about 18%) are left out. No stated cut-off is given here; in the data, active means normalized growth mostly below about 0.91 (no sharp cut-off); inconclusive means no clear call, values can overlap the other calls; inactive means mostly above about 0.92. Some of the results follow.
Assay: chemical genetic growth profiling, strain panel (AID 1159580);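 further: tested at 20 µM; growth read once vehicle control cultures reached saturation at 30 °C; 1 = growth at the plate median or of vehicle wells; lower values mean less growth of the strain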
Conditions: growth OD

Measured: normalized growth

COc1ccc(OC)c(C(O)C(C)N)c1 (stereo unspecified)
inactive: S. cerevisiae deletion strains, locus YJR066W, strain TOR1, active compounds read low 0.991 | S. cerevisiae deletion strains, locus YJR075W, strain HOC1, active compounds read low 0.999 | S. cerevisiae deletion strains, locus YKL009W, strain mrt4, active compounds read low 0.995 | S. cerevisiae deletion strains, locus YKL068W, active compounds read low 0.997 | S. cerevisiae deletion strains, locus YKL085W, strain MDH1 (second series), active compounds read low 1 | S. cerevisiae deletion strains, locus YKL085W, strain MDH1, active compounds read low 1 | S. cerevisiae deletion strains, locus YKL160W, strain elf1, active compounds read low 0.983 | S. cerevisiae deletion strains, locus YKL190W, strain CNB1, active compounds read low 1.02 | S. cerevisiae deletion strains, locus YKR001C, strain vps1, active compounds read low 1 | S. cerevisiae deletion strains, locus YKR026C, strain gcn3, active compounds read low 0.994 | S. cerevisiae deletion strains, locus YKR091W, strain srl3, active compounds read low 0.989 | S. cerevisiae deletion strains, locus YLL001W, strain dnm1, active compounds read low 0.972 | S. cerevisiae deletion strains, locus YLL026W, active compounds read low 0.99 | S. cerevisiae deletion strains, locus YLL041C, strain sdh2, active compounds read low 1 | S. cerevisiae deletion strains, locus YLR027C, strain aat2, active compounds read low 0.987 | S. cerevisiae deletion strains, locus YLR039C, strain RIC1, active compounds read low 1.07 | S. cerevisiae deletion strains, locus YLR058C, strain SHM2, active compounds read low 1.01 | S. cerevisiae deletion strains, locus YLR102C, strain apc9, active compounds read low 0.992 | S. cerevisiae deletion strains, locus YLR113W, strain HOG1, active compounds read low 1.08 | S. cerevisiae deletion strains, locus YLR221C, strain rsa3, active compounds read low 0.994 | S. cerevisiae deletion strains, locus YLR258W, strain gsy2, active compounds read low 1.01 | S. cerevisiae deletion strains, locus YLR262C, strain YPT6 (second series), active compounds read low 0.999 | S. cerevisiae deletion strains, locus YLR262C, strain YPT6, active compounds read low 1.08 | S. cerevisiae deletion strains, locus YLR268W, strain sec22, active compounds read low 1 | S. cerevisiae deletion strains, locus YLR320W, strain mms22, active compounds read low 0.989 | S. cerevisiae deletion strains, locus YLR330W, strain CHS5, active compounds read low 1.01 | S. cerevisiae deletion strains, locus YLR342W, strain FKS1 (second series), active compounds read low 1.01 | S. cerevisiae deletion strains, locus YLR342W, strain FKS1, active compounds read low 0.976 | S. cerevisiae deletion strains, locus YLR357W, strain rsc2, active compounds read low 0.971 | S. cerevisiae deletion strains, locus YLR370C, strain arc18, active compounds read low 0.988 | S. cerevisiae deletion strains, locus YLR371W, strain rom2, active compounds read low 0.989 | S. cerevisiae deletion strains, locus YLR384C, strain iki3, active compounds read low 0.987 | S. cerevisiae deletion strains, locus YLR418C, strain cdc73, active compounds read low 1.02 | S. cerevisiae deletion strains, locus YML016C, strain PPZ1, active compounds read low 1.02 | S. cerevisiae deletion strains, locus YML032C, strain rad52, active compounds read low 0.977 | S. cerevisiae deletion strains, locus YML120C, strain ndi1, active compounds read low 0.997 | S. cerevisiae deletion strains, locus YML124C, strain tub3, active compounds read low 0.993 | S. cerevisiae deletion strains, locus YMR078C, strain ctf18, active compounds read low 0.987 | S. cerevisiae deletion strains, locus YMR125W, strain sto1, active compounds read low 0.994 | S. cerevisiae deletion strains, locus YMR129W, active compounds read low 0.978 | S. cerevisiae deletion strains, locus YMR205C, strain PFK2, active compounds read low 1 | S. cerevisiae deletion strains, locus YMR223W, strain ubp8, active compounds read low 0.996 | S. cerevisiae deletion strains, locus YMR231W, strain pep5, active compounds read low 0.99 | S. cerevisiae deletion strains, locus YMR263W, strain SAP30, active compounds read low 1.03 | S. cerevisiae deletion strains, locus YMR307W, strain GAS1, active compounds read low 0.992 | S. cerevisiae deletion strains, locus YNL067W, strain RPL9B, active compounds read low 1.02 | S. cerevisiae deletion strains, locus YNL071W, strain lat1, active compounds read low 1 | S. cerevisiae deletion strains, locus YNL128W, strain TEP1, active compounds read low 1.01 | S. cerevisiae deletion strains, locus YNL153C, strain GIM3, active compounds read low 1.04 | S. cerevisiae deletion strains, locus YNL175C, strain NOP13, active compounds read low 0.996 | S. cerevisiae deletion strains, locus YNL183C, strain NPR1, active compounds read low 1.01 | S. cerevisiae deletion strains, locus YNL197C, strain WHI3, active compounds read low 1.01 | S. cerevisiae deletion strains, locus YNL209W, strain ssb2, active compounds read low 1 | S. cerevisiae deletion strains, locus YNL224C, strain SQS1, active compounds read low 1.01 | S. cerevisiae deletion strains, locus YNL233W, strain BNI4, active compounds read low 1.02 | S. cerevisiae deletion strains, locus YNL248C, strain rpa49, active compounds read low 0.997 | S. cerevisiae deletion strains, locus YNL250W, strain rad50, active compounds read low 0.978 | S. cerevisiae deletion strains, locus YNL271C, strain bni1, active compounds read low 1 | S. cerevisiae deletion strains, locus YNL298W, strain CLA4, active compounds read low 1 | S. cerevisiae deletion strains, locus YNL307C, strain MCK1, active compounds read low 0.976 | S. cerevisiae deletion strains, locus YNL322C, strain KRE1 (second series), active compounds read low 0.991 | S. cerevisiae deletion strains, locus YNL322C, strain KRE1, active compounds read low 1.01 | S. cerevisiae deletion strains, locus YNR049C, strain mso1, active compounds read low 0.99 | S. cerevisiae deletion strains, locus YNR052C, strain pop2, active compounds read low 0.992 | S. cerevisiae deletion strains, locus YOL006C, strain TOP1, active compounds read low 1.13 | S. cerevisiae deletion strains, locus YOL012C, strain htz1 1.17 | S. cerevisiae deletion strains, locus YOL147C, strain pex11, active compounds read low 0.979 | S. cerevisiae deletion strains, locus YOR001W, strain rrp6, active compounds read low 0.992 | S. cerevisiae deletion strains, locus YOR061W, strain CKA2, active compounds read low 1.02 | S. cerevisiae deletion strains, locus YOR069W, strain VPS5, active compounds read low 1.01 | S. cerevisiae deletion strains, locus YOR070C, strain gyp1, active compounds read low 0.999 | S. cerevisiae deletion strains, locus YOR080W, strain dia2, active compounds read low 0.99 | S. cerevisiae deletion strains, locus YOR083W, strain WHI5 (second series), active compounds read low 1.01 | S. cerevisiae deletion strains, locus YOR083W, strain WHI5, active compounds read low 0.961 | S. cerevisiae deletion strains, locus YOR106W, strain vam3, active compounds read low 0.986 | S. cerevisiae deletion strains, locus YOR136W, strain idh2, active compounds read low 0.982 | S. cerevisiae deletion strains, locus YOR144C, strain elg1, active compounds read low 0.985 | S. cerevisiae deletion strains, locus YOR184W, strain ser1, active compounds read low 0.978 | S. cerevisiae deletion strains, locus YOR231W, strain MKK1, active compounds read low 1.07 | S. cerevisiae deletion strains, locus YOR265W, strain rbl2, active compounds read low 0.997 | S. cerevisiae deletion strains, locus YOR270C, strain vph1, active compounds read low 1.01 | S. cerevisiae deletion strains, locus YOR290C, strain snf2, active compounds read low 1.01 | S. cerevisiae deletion strains, locus YOR316C, strain cot1, active compounds read low 0.991 | S. cerevisiae deletion strains, locus YPL051W, strain arl3, active compounds read low 0.991 | S. cerevisiae deletion strains, locus YPL055C, strain LGE1, active compounds read low 1.06 | S. cerevisiae deletion strains, locus YPL078C, strain atp4, active compounds read low 0.961 | S. cerevisiae deletion strains, locus YPL106C, strain sse1, active compounds read low 1.01 | S. cerevisiae deletion strains, locus YPL240C, strain hsp82, active compounds read low 0.991 | S. cerevisiae deletion strains, locus YPL241C, strain CIN2, active compounds read low 1.01 | S. cerevisiae deletion strains, locus YPL256C, strain CLN2, active compounds read low 1.06 | S. cerevisiae deletion strains, locus YPR119W, strain clb2, active compounds read low 0.988 | S. cerevisiae deletion strains, locus YPR141C, strain kar3, active compounds read low 0.984 | S. cerevisiae deletion strains, locus YPR163C, strain tif3, active compounds read low 0.98 | S. cerevisiae deletion strains, locus YPR167C, strain met16, active compounds read low 0.996 | S. cerevisiae deletion strains, strain wtn01, active compounds read low 1.01 | S. cerevisiae strains, strain wild type, active compounds read low 1.01
